From the OligoGym collection

Target: GPR64
Assay: pooled miR-30 sensor sort-seq; sequence = guide strand
Conditions: shRNA
Note: reference of the scale not given here.

Row | Sequence | sensor-assay potency score (higher = more potent)
1 | TAAGCTTAAAGTAACATCTGGA | 0.962
2 | TAGTGTTGACATTCGCAGGGGC | 0.711
3 | TTGAATACTGGTTTTTCGCTGG | 0.838
4 | TTCTATAATCTGACTACTGGGG | -0.476
5 | TACATGTAGCAACAATAGCAGT | -1.27
6 | ATTATCAGTATCTTCTTCCAGG | -0.212
7 | TTGAAGAGCTGGACACTCCTTG | 0.677
8 | TAAAGTAACATCATTGAGGCTT | 0.0974
9 | TAGTCTACTCTCCTGTTCCTAA | -0.669
10 | TAGTGTATTGTTTAAAACCAAC | -1.45
11 | TTGGTTTACAGTCTGCTTCTTT | 0.449
12 | TAACAATCAACAATGTACCATG | -0.826

Target: GPRC5B
Assay: as above
Conditions: shRNA

Row | Sequence | sensor-assay potency score (higher = more potent)
13 | TTGTTCTCCATATAGGCCCGCG | -1.02
14 | TTGAACTTGCCGCACAGAGTGA | -0.846
15 | TACCATGTCGTAGATGAGGGCC | -0.116
16 | TACACGTTGCTTCTAAACGGAG | -1.35
17 | TGCTGCAGCTTGACATTGCCGA | -0.579
18 | TTGAGCACGACGGCCATCTCAG | -1.15
19 | AAGAGGTACATGGTCATCCAGG | -1.02
20 | ATGAGCATCAGGAGCAGTGTGA | -1.27
21 | TTGGGAAATCCTGCTGTTCGGA | -0.702
22 | TTCCACCTCTTGAACTTGCCGC | -0.546
23 | ATACACGTTGCTTCTAAACGGA | -0.0127
24 | TTCGGAGAGCTGCATTGTGTTC | -1.86
